From ChEMBL document CHEMBL5724796, “Tm Shift (DSF) assay results for EUbOPEN Chemogenomics Library” (2024)

Molecular target: Cyclin-dependent kinase 2 (Homo sapiens) (UniProt P24941)
Conditions: Compound concentration 20.0 uM

Compared with `COc1ccc(CC[C@H]2CCC[C@@H](CCc3ccc(OC)cc3)N2C[C@@H](O)CO)cc1`, `OC[C@H]1O[C@@H](c2ccc(Cl)c(Cc3ccc(O[C@H]4CCOC4)cc3)c2)[C@H](O)[C@@H](O)[C@@H]1O` is lower in ΔTm: 0.11 °C for the first, -0.08 °C for the second.

Compared with `C=C(C)[C@@H](CC=C(C)C)C[C@@]12C[C@@H](CC=C(C)C)C(C)(C)[C@@](CC=C(C)C)(C(=O)C(C(=O)c3ccc(O)c(O)c3)=C1O)C2=O`, `C[C@H]1CO[C@@H]2Cn3cc(C(=O)NCc4ccc(F)cc4F)c(=O)c(O)c3C(=O)N12` is higher in ΔTm: -3.75 °C for the first, 0.09 °C for the second.

First: CNC(=O)c1cc(Nc2ccnc(Nc3ccc(CCNC(=O)OC(C)(C)C)cc3)n2)n[nH]1
Second: CN(C)CCCNC(=O)c1ccc(-c2cc(O)c3ncccc3c2)cc1
The ΔTm of the first is lower: -0.49 °C for the first, 0.45 °C for the second.

First: O=C(c1cc(Cc2n[nH]c(=O)c3ccccc23)ccc1F)N1CC(CNC2CC2)C1
Second: Cn1c(=O)cc(N2CCC[C@@H](N)C2)n(Cc2cc(F)ccc2C#N)c1=O
The ΔTm of the first is lower: 0.08 °C for the first, 0.46 °C for the second.

Compared with `CCCCOc1c(OC)cc(C(=O)NCC2(N(C)C)CCOCC2)cc1OC`, `COc1cc(C(=O)NCC2(N(C)C)CCCC2)cc(OC)c1OCc1ccccc1` is higher in ΔTm: 0.02 °C for the first, 0.36 °C for the second.

Going from `CCOCC1(COCC)CCC(c2n[nH]cc2CN(C)CCNC)CC1` to `CCCNC(=O)[C@H]1O[C@@H]1C(=O)N[C@H](C(=O)N1CCC[C@H]1C(=O)O)[C@@H](C)CC`, the ΔTm falls from -0.06 °C to -0.18 °C.

First: CCS(=O)(=O)N1CC(CC#N)(n2cc(-c3ncnc4[nH]ccc34)cn2)C1
Second: Cc1c(Nc2ccc(S(=O)(=O)N3CCN(C)CC3)cc2F)nc2ccc(-c3cnn(C4CC4)c3)cn2c1=O
The ΔTm of the first is higher: 0.85 °C for the first, 0.26 °C for the second.

First: COC[C@H](NC(=O)c1ccn(S(C)(=O)=O)c1)C(=O)Nc1nc(-c2cccc(-c3ccn(C)n3)c2)cs1
Second: COc1ccc(-c2ccc(-c3cn(C(=O)N4CCCCC4c4ccccc4)nn3)cc2)cc1 (stereo unspecified)
The ΔTm of the first is higher: 0.17 °C for the first, 0.04 °C for the second.
